Compound activity deposited in PubChem by National Center for Advancing Translational Sciences (NCATS).
Sm TGR block – blocks Schistosoma mansoni thioredoxin glutathione reductase; Potency, µM (doses to about 114 µM), without a hit: at the highest dose activity change, negative = inhibition, usual class: inhibitors; purified TGR, DTNB reduction, TNB absorbance 405 nm; Q962Y6; actives 3% (n = 360,000); AID 485364; note: potency is the fitted concentration of half-maximal effect; % is set by controls: 0 for no effect and ±100 for the full control effect; nearly all actives have a fitted effect of over 60% in size
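TGR 20 nM + NADPH 100 uM (dispensed conc.), cpd preinc 15 min RT; start with NADPH (500 uM addition) then DTNB (15 mM addition). Kinetic TNB absorbance, 405 nm filter. Four-parameter Hill fit across titration.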
LmPK inh – LmPK (Leishmania mexicana) enzyme inhibition; Q27686; purified LmPK, Kinase-Glo ATP luminescence, 1 h; Potency, µM (doses to about 57.5 µM), for inactives: at the highest dose activity change, negative = inhibition, actives largely listed as inhibitors; actives 0.37% (n = 290,000); note: potency is the fitted concentration of half-maximal effect; % is set by controls: 0 for no effect and ±100 for the full control effect
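Purified LmPK (0.1 nM) converted ADP (0.1 mM) to ATP with PEP (0.5 mM) in imidazole buffer pH 7.2 with KCl and MgCl2, 1 h at room temperature. ATP was read by Kinase-Glo luminescence; data normalized to uninhibited and no-enzyme controls.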
CHX counter – counter-screen for Shiga toxin inhibitors: cycloheximide protein synthesis inhibition; cell reporter, cycloheximide protein synthesis inhibition counterscreen; max response, %; actives 12% (n = 300,000); AID 2314; in the data active = max response mostly above about 13%, no sharp cut-off; inactive = mostly below about 14%; note: read at 38.3 µM for the half of the compounds with a filed dose; 0% is about no effect
Giardia FBPA inh – inhibitors of Giardia lamblia fructose-1,6-bisphosphate aldolase. A8B2U2. purified Giardia FBPA. Potency, µM (series often up to 59.6 µM), for inactives: at the top dose activity, negative = inhibition, usual class: inhibitors. actives 0.71% (n = 290,000). AID 2451; note: potency is the fitted concentration of half-maximal effect; % is set by controls: 0 for no effect and ±100 for the full control effect; nearly all actives have a fitted effect of over 55% in size
Target sequence (A8B2U2 whole entry, looked up): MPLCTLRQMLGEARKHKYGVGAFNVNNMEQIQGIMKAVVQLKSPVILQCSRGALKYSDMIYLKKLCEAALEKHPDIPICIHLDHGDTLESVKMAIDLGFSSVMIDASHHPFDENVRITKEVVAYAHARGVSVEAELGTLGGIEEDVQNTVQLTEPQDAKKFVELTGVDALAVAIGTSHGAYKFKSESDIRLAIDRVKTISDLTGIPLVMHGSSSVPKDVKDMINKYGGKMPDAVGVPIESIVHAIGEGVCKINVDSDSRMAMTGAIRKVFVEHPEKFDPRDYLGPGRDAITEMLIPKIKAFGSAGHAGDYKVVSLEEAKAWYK
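Giardia FBPA (40 nM reagent) was preincubated 10 min at RT with compound (up to 57.5 uM final), then substrate plus GAPDH/TPI/NAD/arsenate coupling system with diaphorase/resazurin was added; resorufin fluorescence (525/598 nm) was read after 20 min.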
Shiga toxin inh – inhibitors of Shiga toxin in Vero cells | actives 9.2% (n = 290,000) | Vero cells, Shiga toxin protein synthesis inhibition reporter | inhibition, % at 38.7 µM; in the data active = inhibition mostly above about 28%, no sharp cut-off; inactive = mostly below about 43%; note: 0% is about no effect
Tb PYK inh – inhibitors of Trypanosoma brucei pyruvate kinase; actives 0.12% (n = 410,000); TbPYK enzyme, Kinase-Glo Plus ATP luminescence, 45 min; Potency, µM (top dose mostly 76.8 µM), for inactives: at the top dose activity, negative = inhibition, most hits filed as inhibitors; Q57TT1; note: potency is the fitted concentration of half-maximal effect; % is set by controls: 0 for no effect and ±100 for the full control effect; nearly all actives have a fitted effect of over 50% in size
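Readout: single end-point luminescence (Kinase-Glo Plus, 10 min). Reaction conditions were TbPYK/substrate plus 130 uM ADP, 45 min at RT, pH 7.2 TEA buffer. No-enzyme wells served as controls, and data were normalized before concentration-response fitting.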
An asterisk follows results filed as active; [ ] = remark or other dose. Shown is part of a subset that was picked to be rich in hits. Unless noted, calls come from the whole dose curve; as a rule, active = well fitted curve in the direction sought with a large enough effect; inconclusive = small, poorly fitted or top-dose-only effect, or another doubt; inactive = no such curve, though single readings can be large; an effect the other way counts as inactive or inconclusive.

Screening CCN1c2ccccc2-c2nc(SCC(=O)Nc3cccc(C)c3C)ncc2S1(=O)=O returned Sm TGR block -0.1% and Tb PYK inh -3.3%.
For COc1cccc(/C=N/Nc2nc(Nc3ccccc3)nc(-n3nc(C)cc3C)n2)c1O the results were Sm TGR block 1.0%, LmPK inh -0.6%, CHX counter 43.7*, Giardia FBPA inh -7.6%, Shiga toxin inh 31.3* and Tb PYK inh -8.0%.
Cc1ccc(C(=O)NC(=S)NCC(=O)c2ccccc2)cc1 was read as Sm TGR block -25.2%, LmPK inh -0.1%, CHX counter 17.1*, Giardia FBPA inh 2.9%, Shiga toxin inh 35.1 and Tb PYK inh 2.1%.
For COCCn1c(C)cc(C(=O)CSc2nnc3ccccn23)c1C the results were Sm TGR block -4.0%, LmPK inh -18.1%, CHX counter 13.3, Giardia FBPA inh 0.3%, Shiga toxin inh -7.6 and Tb PYK inh -8.3%.
Screening Cc1ccc2nc(-c3ccccn3)[nH]c2c1 returned Sm TGR block -11.5%, LmPK inh 22.4µM*, CHX counter 18.3*, Giardia FBPA inh 10.9%, Shiga toxin inh 14.5 and Tb PYK inh inconclusive.
For CNC(C(=O)c1ccccc1)C(OC)c1ccc(C)cc1 (centres undefined) the results were Sm TGR block -6.6%, LmPK inh 1.9%, CHX counter 11.4*, Giardia FBPA inh 0.9%, Shiga toxin inh 44.0* and Tb PYK inh -0.2%.
`O=C(NNC(=O)c1ccc(Cl)cc1Cl)c1csc(-c2cccnc2)n1` gave Sm TGR block 10.2%, LmPK inh 3.9%, CHX counter 19.4*, Giardia FBPA inh -0.5%, Shiga toxin inh 22.2 and Tb PYK inh 1.4%.
`Cc1cccc(-c2nc3ccccc3n3c(-c4ccccc4)c4c(=O)n(C)c(=O)n(C)c4c23)c1` gave Sm TGR block 0.4% and Tb PYK inh 0.6%.
Screening CCC(=O)N1CCc2cc(Br)cc(S(=O)(=O)NCCc3ccc(C)cc3)c21 returned Sm TGR block 19.0% and Tb PYK inh -5.1%.
For CC(Oc1ccccc1)C(=O)Nc1nc(-c2ccncc2)cs1 (centres undefined) the results were Sm TGR block -11.3% and Tb PYK inh -2.5%.
Screening COc1cccc2cc(C(=O)c3ccc([N+](=O)[O-])cc3)oc12 returned Sm TGR block -0.5%, LmPK inh 0.8%, CHX counter 22.6*, Giardia FBPA inh 9.2%, Shiga toxin inh 22.3 and Tb PYK inh -17.9%.
O=C(Nc1ccc(F)cc1)c1ccc(CSc2ccc(Cl)cc2)o1 was read as Sm TGR block inconclusive, LmPK inh 3.1%, CHX counter 7.6, Giardia FBPA inh -6.3%, Shiga toxin inh 1.9 and Tb PYK inh 0.9%.
`c1csc(-c2nnc(N3CCCCCC3)c3ccccc23)c1` gave Sm TGR block -12.1%, LmPK inh -3.5%, CHX counter 15.1*, Giardia FBPA inh inconclusive, Shiga toxin inh 77.3* and Tb PYK inh 0.1%.
Screening O=C(NCCN1CCCCC1)Nc1ccc(Br)cc1 returned Sm TGR block 0.5%, LmPK inh -0.9%, CHX counter 2.7, Giardia FBPA inh 7.9%, Shiga toxin inh 22.3 and Tb PYK inh 0.6%.
Screening CC(C)NC(=O)c1ccc2c(c1)nc1n2CCCCC1 returned Sm TGR block 10.1% and Tb PYK inh -3.2%.
Screening CCC(=O)N1CCc2cc(S(=O)(=O)N3CCN(c4ccccc4F)CC3)ccc21 returned Sm TGR block 7.4% and Tb PYK inh 2.2%.
`CCN(CC)C(=S)SCC(=O)c1ccc(Br)cc1` gave Sm TGR block 0.0%, LmPK inh 0.2%, CHX counter 107.0*, Giardia FBPA inh -4.3%, Shiga toxin inh 166.9* and Tb PYK inh 3.1%.
COc1ccc(NC(=O)c2cccc(NC(=O)c3ccccc3)c2)cc1 was read as Sm TGR block 12.9%, LmPK inh -7.0%, CHX counter 17.9*, Giardia FBPA inh 1.2%, Shiga toxin inh 24.8 and Tb PYK inh -0.3%.
